PubChem BioAssay (EPA / NIEHS)
Activity calls are given as the source filed them. How the source made its calls: active means hit-call score of the fitted dose curve at least 0.9, where 1 is the maximum; inactive means score below 0.9.

read-out: Interleukin-8 (IL8), CXCL8 (gene 3576); assay: BSK_LPS_IL8: BioMAP Diversity Plus: LPS Assay for Interleukin-8 (IL8) Biomarker Activity (AID 2283078); details: primary human HUVEC with PBMC; actives raise or lower the signal
Protocol: BSK_LPS is a cell-based, multiplexed-readout assay that uses umbilical vein endothelium and peripheral blood mononuclear cells, a human vascular primary cell co-culture, with measurements taken at 24 hours after chemical dosing in a 96-well plate.BSK_LPS_IL8 is an assay component measured in the BSK_LPS assay. It measures IL-8 antibody related to regulation of gene expression using ELISA technology.Data from the assay component BSK_LPS_IL8 was analyzed into 1 assay endpoint. This assay endpoint, BSK_LPS_IL8, was analyzed with bidirectional fitting relative to DMSO as the negative control and baseline of activity. Using a type of binding reporter, gain or loss-of-signal activity can be used to understand changes in the signaling as they relate to the gene CXCL8. Furthermore, this assay endpoint can be referred to as a primary readout, because this assay has produced multiple assay endpoints where this one serves a signaling function. To generalize the intended target to other relatable targets, this assay endpoint is annotated to the cytokine intended target family, where the subfamily is interleukins.
The levels of cell surface (or secreted, indicated by the prefix "s") biomarker endpoints were measured by ELISA. Overt cytotoxicity to cells in confluent adherent cultures (all systems other than the BT system) was assessed by measuring total protein levels using sulforhodamine B (SRB) staining in parallel cultures at the time of biomarker measurements, indicated as SRB endpoints. For proliferation assays for adherent cell types, individual cell types are cultured at sub-confluence and relative cell numbers quantified by SRB staining at time points optimized for each system (48 h: 3C and CASM3C systems; 72 h: BT and HDF3CGF systems; 96 h: SAg system). SRB was performed by staining cells with 0.1% SRB after fixation with 10% TCA and reading wells at 560 nm.Viability and proliferation of PBMC (T cells) was quantified by Alamar Blue reduction for the SAg and BT systems. For PBMC viability (referred to as PBMC Cytotoxicity within the assay endpoint names), cells were plated (75,000/well in a 96-well plate) and then chemical samples added for 1 h before addition of activators, SEB and TSST-1 (20 ng/mL final concentration each). Cells were incubated for 90 h. Then, Alamar Blue (20 uL/well) (Invitrogen, Cat DAL1100) was added for 6 h, and the plates were read with a fluorescence microplate reader at 546/580 nm (excitation/emission). For PBMC proliferation, cells were plated and activated as above but incubated for only 16 h prior to addition of Alamar Blue. Plates were read after 6 h.

Structure (SMILES) | outcome | AC50
COP(=S)(OC)Oc1ccc([N+](=O)[O-])c(C)c1 | inactive | 
Nc1c(Cl)c(Cl)nc(C(=O)O)c1Cl | inactive | 
COC(=O)NC(=S)Nc1ccccc1NC(=S)NC(=O)OC | inactive | 
CC(C)N1C(=O)c2ccccc2NS1(=O)=O | inactive | 
N#Cc1c[nH]cc1-c1cccc2c1OC(F)(F)O2 | inactive | 
CN=C=S | inactive | 
C=CCOC(=O)C(C)(C)OC(=O)c1cc(-n2c(=O)cc(C(F)(F)F)n(C)c2=O)ccc1Cl | inactive | 
CCNP(=S)(OC)O/C(C)=C/C(=O)OC(C)C (stereo not given) | inactive | 
O=P(O)(O)CCCl | inactive | 
N#CN=C1SCCN1Cc1ccc(Cl)nc1 | inactive | 
CCC(C)n1c(=O)[nH]c(C)c(Br)c1=O (stereo not given) | inactive | 
CCCCOCN(C(=O)CCl)c1c(CC)cccc1CC |  | 28 µM (active)
C=C(C)CN(CC)c1c([N+](=O)[O-])cc(C(F)(F)F)cc1[N+](=O)[O-] | inactive | 
COCC(=O)N(c1c(C)cccc1C)C(C)C(=O)OC (stereo not given) | inactive | 
CCN(CC)c1nc(C)cc(OP(=S)(OC)OC)n1 | inactive | 
CN/C(=N\[N+](=O)[O-])NCc1cnc(Cl)s1 | inactive | 
CCCC(=NOCC)C1=C(O)CC(CC(C)SCC)CC1=O (stereo not given) | inactive | 
COC(=O)NS(=O)(=O)c1ccc(N)cc1 | inactive | 
CC1(C)C(C=C(Cl)Cl)C1C(=O)OC(C#N)c1cccc(Oc2ccccc2)c1 (stereo not given) | inactive | 
CC(C)N1C(=O)N(c2ccccc2)CSC1=NC(C)(C)C |  | 17.1 µM (active)

Structure (SMILES) | outcome | AC50
CC1(C)CCC(=Cc2ccc(Cl)cc2)C1(O)Cn1cncn1 (stereo not given) | inactive | 
Cn1c(-c2ccccc2)cc(-c2ccccc2)[n+]1C | inactive | 
Nc1cnn(-c2ccccc2)c(=O)c1Cl | inactive | 
COc1cc(OC)nc(NC(=O)NS(=O)(=O)c2ncccc2OCC(F)(F)F)n1 | inactive | 
COc1ccc(-c2ccccc2)cc1NNC(=O)OC(C)C | inactive | 
COP(=O)(OC)O/C(C)=C/C(=O)N(C)C | inactive | 
CS(=O)(=O)c1ccc(C(=O)C2C(=O)CCCC2=O)c([N+](=O)[O-])c1 | inactive | 
COc1cc(Cl)c(OC)cc1Cl | inactive | 
O=C(Nc1ccccc1-c1ccc(Cl)cc1)c1cccnc1Cl | inactive | 
CC(C)NC(=O)N1CC(=O)N(c2cc(Cl)cc(Cl)c2)C1=O | inactive | 
CC(C)Nc1nc(Cl)nc(NC(C)C)n1 | inactive | 
Cc1cc(C)nc(Nc2ccccc2)n1 |  | 26.8 µM (active)
OC(c1ccc(Cl)cc1)(c1ccc(Cl)cc1)C(Cl)(Cl)Cl |  | 30.6 µM (active)
CCCCC(C#N)(Cn1cncn1)c1ccc(Cl)cc1 (stereo not given) | inactive | 
Clc1cccc(C(Cl)(Cl)Cl)n1 | inactive | 
Nc1c(Cl)c(F)nc(OCC(=O)O)c1Cl | inactive | 
O=c1n(Cl)c(=O)n(Cl)c(=O)n1Cl | inactive | 
COC(=O)N(C(=O)N1CO[C@@]2(C(=O)OC)Cc3cc(Cl)ccc3C2=N1)c1ccc(OC(F)(F)F)cc1 |  | 5.43 µM (active)
Cc1c(COC(=O)[C@@H]2[C@H](/C=C(\Cl)C(F)(F)F)C2(C)C)cccc1-c1ccccc1 |  | 5.39 µM (active)
CNC(=O)Oc1cccc2ccccc12 | inactive | 
